For eight molecules, growth inhibition results are on record in PubChem BioAssay (NCI).

About 79,000 compounds went through this panel and 15% of them were active in at least one assay; those are over-represented in the sample as a whole. Activity calls are given as the source filed them. Rule as the data show it: active = growth inhibition above about 70%; inactive = the rest.

The test in a line: NCI Yeast Anticancer Drug Screen. Data for the rad18 strain (AID 177). To be noted: S. cerevisiae rad18 mutant growth inhibition, hits give high values. The procedure: Growth inhibition of yeast strains with defined genetic alterations is measured as a screen for potential anti-cancer activity. Selected strains with alterations in DNA damage repair or cell cycle control were exposed to compounds and growth inhibition was measured relative to vehicle treated controls. The strain used in this assay is rad18

As for `Cc1cc(C)c(S(=O)(=O)c2ccc(Cl)cc2)c(C)c1`, the growth inhibition reads like this: (at 1.2 µM) -9% (inactive); (at 3.7 µM) -10% (inactive); (at 11.0 µM) -13% (inactive); (at 33.0 µM) -9% (inactive); (at 100.0 µM) 16% (inactive).

For `O=C(c1ccccc1)[C@H]1Nc2ccc(Cl)cc2[C@H]2OCCC[C@@H]12`, the growth inhibition by setting is: (at 1.2 µM) -13% (inactive); (at 3.7 µM) -11% (inactive); (at 11.0 µM) -10% (inactive); (at 33.0 µM) 31% (inactive); (at 100.0 µM) 92% (active).

In the case of `Cc1ccc(C)c(C(=N)c2ccccc2Cc2ccccc2)c1`, the growth inhibition (at 1.2 µM) is -3% (inactive); the growth inhibition (at 3.7 µM) is 20% (inactive); the growth inhibition (at 11.0 µM) is 67% (inactive); the growth inhibition (at 33.0 µM) was 94% (active); the growth inhibition (at 100.0 µM) was 96% (active).

As for `c1c[nH]c(CN2CCN(Cc3ncc[nH]3)CC2)n1`, the growth inhibition (at 1.2 µM) is 0% (inactive); the growth inhibition (at 3.7 µM) was 64% (inactive); the growth inhibition (at 11.0 µM) was 96% (active); the growth inhibition (at 33.0 µM) was 98% (active); the growth inhibition (at 100.0 µM) was 98% (active).

On to `CC(C)Cc1ncc(CCCN=C(N)N)[nH]c1=O`, for which the growth inhibition reads like this: (at 1.2 µM) -7% (inactive); (at 3.7 µM) -2% (inactive); (at 11.0 µM) -5% (inactive); (at 33.0 µM) -8% (inactive); (at 100.0 µM) -6% (inactive).

Regarding `c1cc(-c2sc(-c3ccncc3)c(-c3ccncc3)c2-c2ccncc2)ccn1`, the growth inhibition was 10% (inactive) (at 1.2 µM); -1% (inactive) (at 3.7 µM); 6% (inactive) (at 11.0 µM); 23% (inactive) (at 33.0 µM); 86% (active) (at 100.0 µM).

With `O=[N+]([O-])c1ccc(S(=O)(=O)Cc2ccccc2)c([N+](=O)[O-])c1`, the growth inhibition is 27% (inactive) (at 1.2 µM); 57% (inactive) (at 3.7 µM); 87% (active) (at 11.0 µM); 96% (active) (at 33.0 µM); 99% (active) (at 100.0 µM).

Regarding `CC(C)[Si]1(C(C)C)OCC2OC(n3cnc4c(N)ncnc43)C(N)C2O[Si](C(C)C)(C(C)C)O1` (stereo not given), the growth inhibition by setting is: (at 1.2 µM) -8% (inactive); (at 3.7 µM) 2% (inactive); (at 11.0 µM) 22% (inactive); (at 33.0 µM) 97% (active); (at 100.0 µM) 97% (active).
